Inconclusive results are not listed. Active and inactive are the calls of the source. How the source made its calls: active means hit-call score of the fitted dose curve at least 0.9, where 1 is the maximum; inconclusive means response in the unintended direction; inactive means score below 0.9.
Assay: Tanguay_ZF_120hpf_AXIS_legacy: (Legacy) Oregon State University Tanguay Lab 120 Hour Post-fertilization zebrafish Assay for Body Axis Malformation (AID 2283635);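 on AC50: potency for an increased fraction of larvae scored with body axis malformation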
Summary of the method: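 Tropical 5D wild-type zebrafish embryos, dechorionated with pronase at 4 hpf, were placed singly in wells at 6 hpf and exposed statically to test chemical (0.64% DMSO final) at 28C until 120 hpf, then scored by brightfield for body axis defects.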

Which outcome does the source give for `COc1cccc(-c2ccc(/C=C\CN3CCCCCC3)cc2Cl)c1` here?
Its outcome is “inactive”.

For `CC[C@H]1CC[C@H](NCc2cc3c(cc2OC)[C@H]2C[C@H]2C(=O)N3C)[C@H](c2ccccc2)N1`, which outcome is on record?
Its outcome is “inactive”.

For `Fc1ccccc1[C@@H](F)COC1CCC(Nc2ncnc3[nH]ncc23)CC1` (some centres not stated), which outcome is on record?
The outcome was “inactive”.

Which outcome does the source give for `CNCc1ccc(NC(=O)c2c[nH]c3c2C(=O)CCC3)cc1` here?
Its outcome is “inactive”.

For `O=c1[nH]c2ccc(S(=O)CCN3CCC(Cc4ccc(F)cc4)CC3)cc2o1` (configuration not stated), which outcome is on record?
The outcome was “inactive”.

Which outcome does the source give for `CCOC(=O)c1ccc(C2CCC(NC[C@H](O)COc3ccc(O)c(NS(C)(=O)=O)c3)CC2)cc1` (some centres not stated) here?
The outcome was “inactive”.

With `CCN(C(=O)c1cc(C)cc(OC[C@H](C)Nc2ccncc2)c1)C(C)C` as the compound, how does the outcome read?
Its outcome is “inactive”.

Which outcome does the source give for `Cc1ccc(O)cc1` here?
Its outcome is “inactive”.

With `CNS(=O)(=O)c1cc(C(=O)N2CCC(CCN3C4CCC3CC(n3c(C)nc5ccccc53)C4)(c3cccc(F)c3)CC2)c(Cl)cc1F` (configuration not stated) as the compound, how does the outcome read?
The outcome was “inactive”.

For `CC(C)CCO`, which outcome is on record?
The outcome was “inactive”.

Which outcome does the source give for `CCCCC(CC)COC(=O)CCCCCCCCC(=O)OCC(CC)CCCC` (configuration not stated) here?
The outcome was “inactive”.

With `CN(C)c1ccc(Cc2ccc(N(C)C)cc2)cc1` as the compound, how does the outcome read?
Its outcome is “inactive”.

With `CCNc1ccccc1` as the compound, how does the outcome read?
The outcome was “inactive”.

Which outcome does the source give for `CCn1nc(Cc2ccccc2)cc1C1CCN(C[C@H]2C[C@H](N(C)[C@@H](C(=O)O)C(C)C)C[C@@H]2c2cccc(F)c2)CC1` here?
Its outcome is “inactive”.

With `CC(C)CCCCCCOC(=O)c1ccc(C(=O)OCCCCCCC(C)C)c(C(=O)OCCCCCCC(C)C)c1` as the compound, how does the outcome read?
Its outcome is “inactive”.

Which AC50 does the source give for `CC(C)=CCC/C(C)=C/CO` here?
The AC50 was 23.6 µM (active).

For `CC(=O)c1ccc2c(c1)[C@H](NC(=O)c1ccc(F)cc1)[C@@H](O)C(C)(C)O2`, which outcome is on record?
The outcome was “inactive”.

Which outcome does the source give for `CCCC(=O)OCC` here?
The outcome was “inactive”.

With `CC1=CC(=O)CC(C)(C)C1` as the compound, how does the outcome read?
The outcome was “inactive”.

For `COC(=O)CC(=O)OC`, which outcome is on record?
Its outcome is “inactive”.

With `CCCCC(CC)COC(=O)c1ccc(C(=O)OCC(CC)CCCC)cc1` (configuration not stated) as the compound, how does the outcome read?
Its outcome is “inactive”.

Which outcome does the source give for `COc1ccc2sc(C(=O)Nc3nnn[nH]3)c(OC(C)C)c2c1` here?
Its outcome is “inactive”.

Which outcome does the source give for `Cc1c(-c2cccnc2)c2ccccc2n1CCCCC(=O)O` here?
Its outcome is “inactive”.

With `CCc1cc(SCc2sc(-c3ccc(C(F)(F)F)cc3)nc2CN2CCN(c3ccc(OC)cc3)CC2)ccc1OCC(=O)O` as the compound, how does the AC50 read?
The AC50 was 26 µM (active).

With `CCOC(=O)COc1ccc2c(c1)CC(NCC(O)c1cccc(Cl)c1)CC2` (configuration not stated) as the compound, how does the outcome read?
The outcome was “inactive”.

For `CCOc1cccc(-n2cc(C(=O)N3CCN(c4cc(C(=O)O)c5ccccc5c4)CC3)nc2-c2ccc(C)cc2)c1`, which outcome is on record?
The outcome was “inactive”.

With `COCCOc1cc2cc(C(=O)NC3CCN(C(C)C)CC3)n(CC(=O)Nc3ccc(Cl)cn3)c2cn1` as the compound, how does the outcome read?
The outcome was “inactive”.

— PubChem BioAssay (EPA / NIEHS)
